Test results published in the supplement of paper PMC7765376.
Where a name gives a salt, the structure may show the parent alone. Whole data set: some 1,500 compounds, median “Excess HSA synergy score (sum over dose matrix of excess over highest single agent)” near 43, cut for the lowest 2% near -900. This is one part of a sample in which the lowest values are shown more often than they occur.

Tested on: PEO-1
Experiment: Excess HSA synergy score (sum over dose matrix of excess over highest single agent) (score (summed % response)); higher = less synergy / more antagonism (negative = synergy)
Conditions: 72 h, read-out: viability/apoptosis luminescence (CellTiter-Glo or Caspase3-Glo / not stated per table)
[1] = matrix design: 6x6, 5-fold dilutions (primary screen)
[2] = matrix design: 10x10, 9-step dilutions (confirmatory)

SMILES | Excess HSA synergy score [1] | Excess HSA synergy score [2]
CCc1cc2c(cc1N1CCC(N3CCOCC3)CC1)C(C)(C)c1[nH]c3cc(C#N)ccc3c1C2=O + CC[C@H](NC(=O)[C@H](C)NC)C(=O)N1C[C@@H](O)C[C@H]1Cc1c(-c2[nH]c3cc(F)ccc3c2C[C@@H]2C[C@H](O)CN2C(=O)[C@H](CC)NC(=O)[C@H](C)NC)[nH]c2cc(F)ccc12 [Birinapant] | 183 | –
Cc1c[nH]c(/C=C2\C(=O)Nc3ccccc32)c1CCC(=O)O + CC[C@H](NC(=O)[C@H](C)NC)C(=O)N1C[C@@H](O)C[C@H]1Cc1c(-c2[nH]c3cc(F)ccc3c2C[C@@H]2C[C@H](O)CN2C(=O)[C@H](CC)NC(=O)[C@H](C)NC)[nH]c2cc(F)ccc12 [Birinapant] | 54.2 | –
CC(/C=C1\SC(=S)N(CC(=O)O)C1=O)=C\c1ccccc1 [Epalrestat] + CC[C@H](NC(=O)[C@H](C)NC)C(=O)N1C[C@@H](O)C[C@H]1Cc1c(-c2[nH]c3cc(F)ccc3c2C[C@@H]2C[C@H](O)CN2C(=O)[C@H](CC)NC(=O)[C@H](C)NC)[nH]c2cc(F)ccc12 [Birinapant] | 114 | –
CC[C@@]1(O)C[C@H](O[C@H]2C[C@H](N(C)C)[C@H](O[C@H]3C[C@H](O)[C@H](O[C@H]4CCC(=O)[C@H](C)O4)[C@H](C)O3)[C@H](C)O2)c2c(cc3c(c2O)C(=O)c2c(O)cccc2C3=O)[C@H]1C(=O)OC [Aclarubicin] + CC[C@H](NC(=O)[C@H](C)NC)C(=O)N1C[C@@H](O)C[C@H]1Cc1c(-c2[nH]c3cc(F)ccc3c2C[C@@H]2C[C@H](O)CN2C(=O)[C@H](CC)NC(=O)[C@H](C)NC)[nH]c2cc(F)ccc12 [Birinapant] | -147 | -1130
O=C(C1CC1)N1CC[C@@H](Cn2c(-c3ccc(-c4ccc5occc5c4)cc3)nc3cnccc32)C1 + CC[C@H](NC(=O)[C@H](C)NC)C(=O)N1C[C@@H](O)C[C@H]1Cc1c(-c2[nH]c3cc(F)ccc3c2C[C@@H]2C[C@H](O)CN2C(=O)[C@H](CC)NC(=O)[C@H](C)NC)[nH]c2cc(F)ccc12 [Birinapant] | 117 | –
Cc1[nH]c2ccccc2c1CCNCc1ccc(/C=C/C(=O)NO)cc1 [Panobinostat] + CC[C@H](NC(=O)[C@H](C)NC)C(=O)N1C[C@@H](O)C[C@H]1Cc1c(-c2[nH]c3cc(F)ccc3c2C[C@@H]2C[C@H](O)CN2C(=O)[C@H](CC)NC(=O)[C@H](C)NC)[nH]c2cc(F)ccc12 [Birinapant] | -159 | -1360
COc1cccc2c1C(=O)c1c(O)c3c(c(O)c1C2=O)C[C@@](O)(C(=O)CO)C[C@@H]3O[C@H]1C[C@H](N)[C@H](O)[C@H](C)O1 [Doxorubicin] + CC[C@H](NC(=O)[C@H](C)NC)C(=O)N1C[C@@H](O)C[C@H]1Cc1c(-c2[nH]c3cc(F)ccc3c2C[C@@H]2C[C@H](O)CN2C(=O)[C@H](CC)NC(=O)[C@H](C)NC)[nH]c2cc(F)ccc12 [Birinapant] | -136 | –
CCc1cc(-c2n[nH]c(C)c2-c2ccc3c(c2)OCCO3)c(O)cc1O + CC[C@H](NC(=O)[C@H](C)NC)C(=O)N1C[C@@H](O)C[C@H]1Cc1c(-c2[nH]c3cc(F)ccc3c2C[C@@H]2C[C@H](O)CN2C(=O)[C@H](CC)NC(=O)[C@H](C)NC)[nH]c2cc(F)ccc12 [Birinapant] | 405 | –
CC[C@]12C=CCN3CC[C@@]4(c5cc([C@@]6(C(=O)OC)C[C@@H]7C[C@@H](C(C)(F)F)CN(Cc8c6[nH]c6ccccc86)C7)c(OC)cc5N(C)[C@H]4[C@@](O)(C(=O)OC)[C@@H]1OC(C)=O)[C@@H]32 [Vinflunine] + CC[C@H](NC(=O)[C@H](C)NC)C(=O)N1C[C@@H](O)C[C@H]1Cc1c(-c2[nH]c3cc(F)ccc3c2C[C@@H]2C[C@H](O)CN2C(=O)[C@H](CC)NC(=O)[C@H](C)NC)[nH]c2cc(F)ccc12 [Birinapant] | -106 | -752
C[Se]CC[C@H](N)C(=O)O [L-selenomethionine] + CC[C@H](NC(=O)[C@H](C)NC)C(=O)N1C[C@@H](O)C[C@H]1Cc1c(-c2[nH]c3cc(F)ccc3c2C[C@@H]2C[C@H](O)CN2C(=O)[C@H](CC)NC(=O)[C@H](C)NC)[nH]c2cc(F)ccc12 [Birinapant] | 115 | –
O=C(/C=C/c1ccc(CN(CCO)CCc2c[nH]c3ccccc23)cc1)NO [Dacinostat] + CC[C@H](NC(=O)[C@H](C)NC)C(=O)N1C[C@@H](O)C[C@H]1Cc1c(-c2[nH]c3cc(F)ccc3c2C[C@@H]2C[C@H](O)CN2C(=O)[C@H](CC)NC(=O)[C@H](C)NC)[nH]c2cc(F)ccc12 [Birinapant] | -67.4 | –
COC1=C2C[C@@H](C)C[C@H](OC)[C@H](O)[C@@H](C)/C=C(\C)[C@H](OC(N)=O)[C@@H](OC)/C=C\C=C(/C)C(=O)NC(=CC1=O)C2=O [Geldanamycin] + CC[C@H](NC(=O)[C@H](C)NC)C(=O)N1C[C@@H](O)C[C@H]1Cc1c(-c2[nH]c3cc(F)ccc3c2C[C@@H]2C[C@H](O)CN2C(=O)[C@H](CC)NC(=O)[C@H](C)NC)[nH]c2cc(F)ccc12 [Birinapant] | 115 | -710
CCCCCN(CCC12CC3CC(CC(C3)C1)C2)C(=O)NCCCc1ccncc1 + CC[C@H](NC(=O)[C@H](C)NC)C(=O)N1C[C@@H](O)C[C@H]1Cc1c(-c2[nH]c3cc(F)ccc3c2C[C@@H]2C[C@H](O)CN2C(=O)[C@H](CC)NC(=O)[C@H](C)NC)[nH]c2cc(F)ccc12 [Birinapant] | 297 | –
CC[C@@]1(O)C(=O)OCc2c1cc1n(c2=O)Cc2cc3c(CN(C)C)c(O)ccc3nc2-1 [Topotecan hydrochloride] + CC[C@H](NC(=O)[C@H](C)NC)C(=O)N1C[C@@H](O)C[C@H]1Cc1c(-c2[nH]c3cc(F)ccc3c2C[C@@H]2C[C@H](O)CN2C(=O)[C@H](CC)NC(=O)[C@H](C)NC)[nH]c2cc(F)ccc12 [Birinapant] | -166 | -963
CC[C@@]1(O)C(=O)OCc2c1cc1n(c2=O)Cc2cc3cc(O)ccc3nc2-1 [10-hydroxycamptothecin] + CC[C@H](NC(=O)[C@H](C)NC)C(=O)N1C[C@@H](O)C[C@H]1Cc1c(-c2[nH]c3cc(F)ccc3c2C[C@@H]2C[C@H](O)CN2C(=O)[C@H](CC)NC(=O)[C@H](C)NC)[nH]c2cc(F)ccc12 [Birinapant] | -38.5 | –
COc1cccc2c1C(=O)c1c(O)c3c(c(O)c1C2=O)C[C@@](O)(C(=O)CO)C[C@@H]3O[C@H]1C[C@H](N)[C@@H](O)[C@H](C)O1 [Epirubicin hydrochloride] + CC[C@H](NC(=O)[C@H](C)NC)C(=O)N1C[C@@H](O)C[C@H]1Cc1c(-c2[nH]c3cc(F)ccc3c2C[C@@H]2C[C@H](O)CN2C(=O)[C@H](CC)NC(=O)[C@H](C)NC)[nH]c2cc(F)ccc12 [Birinapant] | -93.1 | –
O=C(N[C@@H](c1ccccc1)[C@@H]1CCCCN1)c1cccc(C(F)(F)F)c1Cl + CC[C@H](NC(=O)[C@H](C)NC)C(=O)N1C[C@@H](O)C[C@H]1Cc1c(-c2[nH]c3cc(F)ccc3c2C[C@@H]2C[C@H](O)CN2C(=O)[C@H](CC)NC(=O)[C@H](C)NC)[nH]c2cc(F)ccc12 [Birinapant] | 61.9 | –
CC1(C)O[C@H]2CC(=O)OC[C@]23[C@H]2CC[C@@]4(C)[C@H](c5ccoc5)OC(=O)[C@H]5O[C@]54[C@]2(C)C(=O)C[C@@H]13 [Limonin] + CC[C@H](NC(=O)[C@H](C)NC)C(=O)N1C[C@@H](O)C[C@H]1Cc1c(-c2[nH]c3cc(F)ccc3c2C[C@@H]2C[C@H](O)CN2C(=O)[C@H](CC)NC(=O)[C@H](C)NC)[nH]c2cc(F)ccc12 [Birinapant] | 15.5 | –
N#CC(=Cc1ccc(O)c(O)c1)C(=O)NCc1ccccc1 [Tyrphostin B42] + CC[C@H](NC(=O)[C@H](C)NC)C(=O)N1C[C@@H](O)C[C@H]1Cc1c(-c2[nH]c3cc(F)ccc3c2C[C@@H]2C[C@H](O)CN2C(=O)[C@H](CC)NC(=O)[C@H](C)NC)[nH]c2cc(F)ccc12 [Birinapant] | 83.7 | –
CCc1c2c(nc3ccc(O)cc13)-c1cc3c(c(=O)n1C2)COC(=O)[C@]3(O)CC + CC[C@H](NC(=O)[C@H](C)NC)C(=O)N1C[C@@H](O)C[C@H]1Cc1c(-c2[nH]c3cc(F)ccc3c2C[C@@H]2C[C@H](O)CN2C(=O)[C@H](CC)NC(=O)[C@H](C)NC)[nH]c2cc(F)ccc12 [Birinapant] | 0.514 | –
O=C(/C=C/c1cccc(S(=O)(=O)Nc2ccccc2)c1)NO [Belinostat] + CC[C@H](NC(=O)[C@H](C)NC)C(=O)N1C[C@@H](O)C[C@H]1Cc1c(-c2[nH]c3cc(F)ccc3c2C[C@@H]2C[C@H](O)CN2C(=O)[C@H](CC)NC(=O)[C@H](C)NC)[nH]c2cc(F)ccc12 [Birinapant] | -26.7 | –
CO/N=C(\C(=O)N[C@@H]1C(=O)N2C(C(=O)O)=C(Cn3ccc(=N)n3CCO)CS[C@H]12)c1csc(N)n1 [Cefoselis sulfate] + CC[C@H](NC(=O)[C@H](C)NC)C(=O)N1C[C@@H](O)C[C@H]1Cc1c(-c2[nH]c3cc(F)ccc3c2C[C@@H]2C[C@H](O)CN2C(=O)[C@H](CC)NC(=O)[C@H](C)NC)[nH]c2cc(F)ccc12 [Birinapant] | 200 | –
Cn1cc(/C=C/C(=O)c2cccc(F)c2)cc1/C=C/C(=O)NO + CC[C@H](NC(=O)[C@H](C)NC)C(=O)N1C[C@@H](O)C[C@H]1Cc1c(-c2[nH]c3cc(F)ccc3c2C[C@@H]2C[C@H](O)CN2C(=O)[C@H](CC)NC(=O)[C@H](C)NC)[nH]c2cc(F)ccc12 [Birinapant] | 132 | –
